Twelve compounds from PubChem BioAssay (NCATS) can be followed below.

Where “and” joins values, the source holds several entries; their conditions need not be identical. Equal entries are not always repeated. Records with an inconclusive call do not appear. Some compounds were tested as several samples or in several runs, with calls that do not always agree. Calls of active or inactive are those of the source. Calls follow the shape of the dose curve; as a rule, active = well fitted curve in the direction sought with a large enough effect; inconclusive = small, poorly fitted or top-dose-only effect, or another doubt; inactive = no such curve, though single readings can be large; an effect the other way counts as inactive or inconclusive.

A short description of test [1]: Cellular Toxicity (caspase-3) BJ (AID 658).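 Also: cells exposed to compound for 16 hours; 0% = DMSO basal and 100% = 10 µM staurosporine.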 In short, it runs like this:
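Luminescent aminoluciferin-substrate cleavage reports caspase 3/7 activity in normal human BJ fibroblasts after 16 hr compound exposure at 37 °C. Normalized to DMSO (basal) and 10 uM staurosporine (100%); AC50 from Hill fit of concentration-response.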

Test [2] can be described thus: Cellular Toxicity (caspase-3) MRC-5 (AID 659).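 Also: cells exposed to compound for 16 h at 37 °C; 0% = DMSO basal and 100% = 10 µM staurosporine.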 In a few lines:
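Luminescence from caspase-cleaved aminoluciferin substrate (Caspase-Glo 3/7, 1 hr RT) reports caspase 3/7 activity in MRC-5 lung fibroblasts after 16 hr compound exposure. Normalized to DMSO basal and 10 uM staurosporine as 100%; AC50 from Hill fits.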

Test [3] can be described thus: Cellular Toxicity (caspase-3) Mesangial (AID 660).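 Also: combined caspase 3 and 7 activity read by Caspase-Glo luminescence; cells exposed to compound for 16 h before the caspase read.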 Also: potency is read from the fitted curve at half-maximal effect. Conditions: Potency: caspase-3 activation. In a few lines: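 Concentration-response qHTS: compound-induced rise in caspase 3/7 luminescence in human mesangial cells after 16 h, normalized to DMSO and 100 uM tamoxifen controls.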
The nature of test [4]: Cellular Toxicity (caspase-3) SK-N-SH (AID 661).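 Also: cells exposed to compound for 16 hours.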 Also: potency is read from the fitted curve at half-maximal effect.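 As to caspase-3 activation: 0% = DMSO basal and 100% = 10 µM staurosporine.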 In short, it runs like this: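 Caspase 3/7 activation is measured as a luminescence increase from aminoluciferin released by substrate cleavage in SK-N-SH cells after 16 hr compound treatment; values are AC50 from concentration-response curves.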
Test [5] is described as follows: Cellular Toxicity (caspase-3) H-4-II-E (AID 663).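 Also: cells exposed to compound for 16 hr before readout.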 Conditions: H-4-II-E rat hepatoma, scaled: DMSO 0%, 100 µM tamoxifen 100%; at 92.2 µM (top of the series). In a few lines:
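Luminescence from caspase-cleaved aminoluciferin substrate, read 20 min after reagent addition, reports caspase 3/7 activation in rat H-4-II-E cells after 16 hr compound exposure. Normalized to DMSO (basal) and 100 uM tamoxifen (100%); AC50 from Hill fits.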

The nature of test [6]: Cellular Toxicity (caspase-3) Hek293 (AID 664).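 Also: cells exposed to compound for 16 h at 37 °C before readout.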 Conditions: HEK293 caspase-3 activation, DMSO = 0%, 100 µM tamoxifen = 100%; at 92.2 µM (top of the series). In short, it runs like this: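 Activation of caspase-3/7 is measured as increased luminescence from cleaved peptide-aminoluciferin substrate in HEK293 cells treated 16 hours at 37 °C. AC50 values come from Hill-equation fits of concentration-response data.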

Test [7] can be described thus: Cellular Toxicity (caspase-3) N2a (AID 665).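 Also: compound exposure lasted 16 h at 37 °C before readout.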 Also: potency is read from the fitted curve at half-maximal effect. Conditions: Potency: caspase-3 activation. In a few lines:
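Plated mouse neuroblastoma N2a cells received titrated compounds for 16 h in complete medium. Caspase activity was then detected with a peptide-aminoluciferin luminescent reagent.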

Test [8] in a line: Cellular Toxicity (caspase-3) NIH 3T3 (AID 666). Also: potency is read from the fitted curve at half-maximal effect.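 As to caspase-3 activation: 0% = DMSO basal and 100% = 100 µM tamoxifen stimulation.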 In short, it runs like this:
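Concentration-response qHTS in NIH 3T3 mouse fibroblasts scores caspase-3/7 activation as rising luminescence after 16 hr compound exposure. Signals are scaled between DMSO-only and 100 uM tamoxifen.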

Test [9] can be described thus: Cellular Toxicity (caspase-3) Renal Proximal Tubule (AID 667).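 Also: cells exposed to compound for 16 hours at 37 °C before detection.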 Also: potency is read from the fitted curve at half-maximal effect.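 As to caspase-3 activation: 0% = DMSO basal and 100% = 10 µM staurosporine.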 The note with it: Potency: caspase-3 activation. In a few lines:
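Freshly isolated primary rat kidney proximal tubule cells, 1000/well, treated 16 hr at 37 °C, then Caspase-Glo 3/7 luminescence after 1 hr. Normalized to DMSO and 10 uM staurosporine; AC50 from Hill fit.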

Test [10] deals with Cytochrome P450 3A4 (Homo sapiens) (UniProt P08684). Nature of the test: qHTS Assay for Inhibitors and Substrates of Cytochrome P450 3A4 (AID 884). Also: nearly all actives have a fitted effect of over 50% in size. Also: potency is read from the fitted curve at half-maximal effect. In a few lines:
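20 nM human CYP3A4 with 25 uM Luciferin-PPXE (at KM) in 200 mM KPO4, preincubated 10 min with compound; NADPH regeneration started a 60 min RT reaction. Luciferin detected by luminescence, normalized to 57 uM ketoconazole as full inhibition.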

Test [11] deals with Guanine nucleotide-binding protein G(i) subunit alpha-1 (Homo sapiens) (UniProt P63096). Nature of the test: qHTS Assay for Inhibitors of RGS12 GoLoco Motif Activity (Green Fluorophore) (AID 879).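 Also: 0% = labeled peptide with Gαi1 and full inhibition = labeled peptide alone without protein; negative values mean loss of peptide binding seen as reduced polarization.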 In short, it runs like this: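 Fluorescence polarization assay: 50 nM Gαi1 with 10 nM FITC-labeled RGS12 GoLoco peptide in 10 mM Tris pH 7.5, 150 mM NaCl, 0.1 mM GDP, 0.05% NP40, 10 min at room temperature with compound.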

Test [12] deals with Cytochrome P450 2C9 (Homo sapiens) (UniProt P11712). Nature of the test: qHTS Assay for Inhibitors and Substrates of Cytochrome P450 2C9 (AID 883). Also: nearly all actives have a fitted effect of over 60% in size. Also: potency is read from the fitted curve at half-maximal effect. In a few lines:
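CYP2C9 deoxyluciferin hydroxylation, 37C, 60 min with NADPH regeneration; 10nM enzyme, 100uM Luciferin-H (KM). Glo detection reagent stopped reaction; luminescence normalized to sulphaphenazole (57uM) full inhibition.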

In test [13] the target is Cytochrome P450 3A4 (Homo sapiens) (UniProt P08684). Nature of the test: qHTS Assay for Activators of Cytochrome P450 3A4 (AID 885). Also: nearly all actives have a fitted effect of over 65% in size. In short, it runs like this:
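Quantitative HTS format: compounds preincubated with 20nM human CYP3A4 and Luciferin-PPXE substrate at KM, reaction started by NADPH regeneration, stopped after 60 min, luciferase luminescence read 20 min later.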

The target in test [14] is Cytochrome P450 2D6 (Homo sapiens) (UniProt P10635). Nature of the test: qHTS Assay for Inhibitors and Substrates of Cytochrome P450 2D6 (AID 891).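 Also: luciferin methyl ether substrate demethylated by CYP2D6 with NADPH regeneration; % is scaled to controls: 0 for no effect and ±100 for the full control effect; nearly all actives have a fitted effect of over 60% in size.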 In short, it runs like this:
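Human CYP2D6 (5 nM) with 30 uM Luciferin-ME EGE (at Km) in 100 mM KPO4, compound preincubated 10 min, then NADPH regeneration system for 60 min at room temperature. Luciferin read by luminescence; normalized to 1.43 uM quinidine.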

Test [15] deals with Cytochrome P450 2C19 (Homo sapiens) (UniProt P33261). Nature of the test: qHTS Assay for Inhibitors and Substrates of Cytochrome P450 2C19 (AID 899). Also: nearly all actives have a fitted effect of over 60% in size. Also: potency is read from the fitted curve at half-maximal effect. In a few lines:
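In 50mM KPO4, the reaction held 5nM enzyme and KM-level (10uM) Luciferin-H EGE; it ran 60 min at 37C after NADPH regeneration and a 10 min compound preincubation. Luminescence values were scaled to 57uM ketoconazole as complete inhibition.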

The nature of test [16]: qHTS Assay for Identification of Small Molecule Agonists for Thrombopoietin (TPO) Signaling Pathway (AID 917). Also: potency is read from the fitted curve at half-maximal effect. In a few lines:
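Murine Ba/F3 cells expressing human TPO receptor and GPIIb-promoter luciferase, IL-3-starved overnight, given compound plus TPO at 26 pM (EC50). After 24 h at 37 C, 5% CO2, luminescence read.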

Test [17] is described as follows: Confirmation and Secondary Assay for Modulators of Hemoglobin Beta Chain Splicing at IVS2 654 locus (AID 910).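 Also: per-well total GFP intensity by laser scanning cytometry after 2-day treatment; % of control where 0% means no effect.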 In a few lines: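 HeLa cells stably carrying EGFP interrupted by mutant beta-globin IVS2-654 intron (CMV-driven) were treated with compound for 2 days at 37C; corrected splicing was scored as total peak GFP intensity per well (488 nm excitation, 500-520 nm emission).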

Sequence of Cytochrome P450 3A4 (Homo sapiens) (P08684 whole entry, looked up): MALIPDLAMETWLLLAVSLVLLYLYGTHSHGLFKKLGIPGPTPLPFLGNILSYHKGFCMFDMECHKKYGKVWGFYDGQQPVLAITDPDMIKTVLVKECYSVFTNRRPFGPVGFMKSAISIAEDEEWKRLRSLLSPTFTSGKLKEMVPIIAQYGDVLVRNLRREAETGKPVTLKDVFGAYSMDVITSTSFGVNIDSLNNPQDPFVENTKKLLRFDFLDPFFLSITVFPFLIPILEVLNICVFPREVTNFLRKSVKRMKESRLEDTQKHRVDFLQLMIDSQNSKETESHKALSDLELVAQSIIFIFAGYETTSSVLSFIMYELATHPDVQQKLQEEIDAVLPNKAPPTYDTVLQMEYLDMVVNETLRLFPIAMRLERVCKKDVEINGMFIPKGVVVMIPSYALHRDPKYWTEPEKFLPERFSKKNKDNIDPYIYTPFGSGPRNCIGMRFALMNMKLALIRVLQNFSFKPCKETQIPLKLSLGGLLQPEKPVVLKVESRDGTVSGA
Sequence of Cytochrome P450 2C9 (Homo sapiens) (P11712 whole entry, looked up): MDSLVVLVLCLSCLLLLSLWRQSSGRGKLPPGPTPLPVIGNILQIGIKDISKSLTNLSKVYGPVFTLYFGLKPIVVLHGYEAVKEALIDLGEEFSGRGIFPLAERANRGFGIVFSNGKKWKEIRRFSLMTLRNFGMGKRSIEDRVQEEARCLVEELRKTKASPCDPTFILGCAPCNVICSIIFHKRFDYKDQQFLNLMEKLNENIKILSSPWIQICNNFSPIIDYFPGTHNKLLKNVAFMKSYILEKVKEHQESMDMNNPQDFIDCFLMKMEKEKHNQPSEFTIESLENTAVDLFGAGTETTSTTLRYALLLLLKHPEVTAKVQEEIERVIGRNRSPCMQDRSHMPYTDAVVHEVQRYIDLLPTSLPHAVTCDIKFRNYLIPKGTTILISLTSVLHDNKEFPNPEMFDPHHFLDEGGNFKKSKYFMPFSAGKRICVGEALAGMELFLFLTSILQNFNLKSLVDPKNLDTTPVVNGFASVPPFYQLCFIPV
Sequence of Cytochrome P450 2C19 (Homo sapiens) (P33261 whole entry, looked up): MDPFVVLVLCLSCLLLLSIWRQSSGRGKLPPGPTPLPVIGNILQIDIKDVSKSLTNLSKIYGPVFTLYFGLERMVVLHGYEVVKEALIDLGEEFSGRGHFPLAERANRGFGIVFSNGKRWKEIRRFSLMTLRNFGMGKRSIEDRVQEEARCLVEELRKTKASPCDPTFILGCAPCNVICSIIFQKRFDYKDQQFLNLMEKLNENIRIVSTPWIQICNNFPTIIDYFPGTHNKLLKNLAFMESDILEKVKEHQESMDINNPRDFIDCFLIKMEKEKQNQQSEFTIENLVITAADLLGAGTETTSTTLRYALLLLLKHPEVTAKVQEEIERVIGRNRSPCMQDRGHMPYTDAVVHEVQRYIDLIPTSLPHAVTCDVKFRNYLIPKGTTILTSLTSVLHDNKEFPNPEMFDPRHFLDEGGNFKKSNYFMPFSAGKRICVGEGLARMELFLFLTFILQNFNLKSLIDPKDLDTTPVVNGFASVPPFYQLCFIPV
Sequence of Guanine nucleotide-binding protein G(i) subunit alpha-1 (Homo sapiens) (P63096 whole entry, looked up): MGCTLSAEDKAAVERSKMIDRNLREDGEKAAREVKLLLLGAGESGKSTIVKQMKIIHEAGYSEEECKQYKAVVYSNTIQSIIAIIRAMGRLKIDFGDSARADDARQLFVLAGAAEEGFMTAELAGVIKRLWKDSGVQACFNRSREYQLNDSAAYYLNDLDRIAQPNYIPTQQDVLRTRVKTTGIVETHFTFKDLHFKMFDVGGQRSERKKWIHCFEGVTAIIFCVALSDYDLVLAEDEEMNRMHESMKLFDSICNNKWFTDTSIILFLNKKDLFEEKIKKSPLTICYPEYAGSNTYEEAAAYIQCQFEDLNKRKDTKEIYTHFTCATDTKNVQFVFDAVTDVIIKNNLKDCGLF
Sequence of Cytochrome P450 2D6 (Homo sapiens) (P10635 whole entry, looked up): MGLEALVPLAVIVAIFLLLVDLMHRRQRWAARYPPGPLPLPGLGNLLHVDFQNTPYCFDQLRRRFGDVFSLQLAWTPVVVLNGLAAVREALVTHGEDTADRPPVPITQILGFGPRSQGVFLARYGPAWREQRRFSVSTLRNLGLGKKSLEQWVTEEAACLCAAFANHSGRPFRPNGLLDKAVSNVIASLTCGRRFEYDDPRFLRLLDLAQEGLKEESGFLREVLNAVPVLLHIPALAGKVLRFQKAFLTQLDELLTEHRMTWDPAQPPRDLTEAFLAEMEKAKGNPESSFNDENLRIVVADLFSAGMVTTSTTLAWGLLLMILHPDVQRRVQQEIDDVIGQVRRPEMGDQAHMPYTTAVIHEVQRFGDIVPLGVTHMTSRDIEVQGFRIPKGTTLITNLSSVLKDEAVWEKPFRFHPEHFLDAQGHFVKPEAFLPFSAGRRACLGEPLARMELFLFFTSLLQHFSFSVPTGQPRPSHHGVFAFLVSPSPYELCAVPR

On to `CC1(C)S[C@@H]2[C@H](NC(=O)[C@H](N)c3ccccc3)C(=O)N2[C@H]1C(=O)O`, for which the compound was classed as inactive in test [1] and in [2]. For the same compound, the Potency entry in test [3], in test [4], in [7], in test [8] and in [9] was “inactive” throughout. The caspase-3 activation in test [5] was 0.54% (inactive); in [6], -0.638% (inactive).

Take `CN(C)c1ccc(N=NS(=O)(=O)O)cc1`: the call in test [1] and in test [2] was inactive. Further, the Potency entry in test [3], in [4], in [7], in test [8], in test [9] and in test [10] was “inactive” each time. For the same compound, the caspase-3 activation in test [5] was 11.8% (inactive); in [6], -1.18% (inactive).

Turning to `O=C(Nc1ccccc1)c1cc([N+](=O)[O-])ccc1Cl`, the compound was classed as inactive in [11]. The Potency entry in test [12] was “inactive and 6.31 µM (active)”; in test [15] it was “inactive and 794 nM (active)”; in [16] it was 1580 nM (active). Also, the Potency entry in [13] and in test [14] was “inactive” throughout.

Turning to `N=C1N=C(N)c2cc3ccccc3cc21`, the Potency entry in test [3], in test [9] and in [10] was “inactive” throughout. Besides, in [4], the Potency was 31600 nM (active). In addition, the caspase-3 activation in test [5] is 153% (active); in test [6], 9.9% (inactive).

On to `O=C1CN(/N=C/c2ccc([N+](=O)[O-])o2)C(=O)N1`, for which the result in test [1], in test [2] and in [17] was inactive. Besides, the Potency entry in [3], in test [4], in test [7], in test [8] and in test [9] was “inactive” throughout. For the same compound, the caspase-3 activation in test [5] was -0.519% (inactive); in [6], -0.37% (inactive).

As to `COc1cc(/C=C/C(=O)CC(=O)/C=C/c2ccc(O)c(OC)c2)ccc1O`, the outcome in test [1] was inactive. The Potency entry in [4] and in [13] was “inactive” throughout. The figures for the caspase-3 activation in [5] and in test [6] were 1.39% (inactive) and 27.4% (inactive), respectively. Moreover, the Potency in test [10] is 12600 nM (active).

Consider `N.N.O=C(O)C1(C(=O)O)CCC1.[Pt]`, for which the result in test [11] and in [17] was inactive. Besides, the Potency in test [12] and in test [15] was 3980 nM (active) throughout. For the same compound, the Potency result in test [10], in [13] and in test [16] was “inactive” in each case.

In the case of `C[C@@H](NC(=O)/C(C#N)=C/c1ccc(O)c(O)c1)c1ccccc1`, the compound was classed as inactive in [11]. In addition, the Potency entry in test [12] and in test [13] was “inactive” throughout.

On to `c1ccc2sc(SSc3nc4ccccc4s3)nc2c1`, for which the call in test [1] and in test [2] was inactive. The Potency entry in [3], in [4], in test [7], in test [8], in [9] and in [10] was “inactive” each time. Further, the caspase-3 activation was -0.551% (inactive) in test [5] and 2.01% (inactive) in test [6].

As to `CCCOC(=O)c1ccc(O)cc1`, the compound was classed as inactive in test [1] and in test [2]. The Potency entry in [3], in [4], in [7], in [8] and in test [9] was “inactive” each time. Also, the caspase-3 activation in test [5] is 1.99% (inactive) and 0.213% (inactive); in [6], 0.939% (inactive) and -1.18% (inactive).

`CN(C)c1ccc(C(=C2C=CC(=[N+](C)C)C=C2)c2ccccc2)cc1`: the Potency is 1260 nM (active) in test [3]; 1000 nM (active) in [4]; 79.4 nM (active) in [7]; 1000 nM (active) in test [8]; 794 nM (active) in test [9]. Further, the caspase-3 activation in test [5] was -4.63% (active); in test [6], -9.3% (active).

`Nc1ccc(O)c([N+](=O)[O-])c1`: the outcome in test [1] and in [2] was inactive. For the same compound, the Potency entry in [3], in test [4], in test [7], in test [8], in test [9] and in test [10] was “inactive” throughout. Besides, the caspase-3 activation in test [5] is 4.05% (inactive); in test [6] it was 0.408% (inactive).
